# Reference: ChEMBL document CHEMBL3988442, “University of Dundee, Small-Polar-MMV Screening Library” (2021)
# Among all 48,000 compounds or so, about 13,000 (27%) showed an effect of 50% or more. The list shows a part of the results.
# System: Wolbachia pipientis
# Test: Anti-Wolbachia Cell-Based Screen
# Type: functional
# Set-up: scale not given: in the data most compounds retested in dose-response had high values
# Details: 5 µM
row,SMILES,Percent Effect
1,O=C1NCCCc2[nH]c(-c3nc(C4CC4)no3)nc21,-6.286%
2,CCS(=O)(=O)N1CCC2(CC(=O)N(c3cncnc3)C2)C1 (centres undefined),-9.187%
3,CCOc1ncccc1CNC(=O)N1CCC(n2cncn2)CC1,108.5%
4,CC(C)CN1CC(c2nc(CCc3ccccc3)n[nH]2)CC1=O (centres undefined),6.531%
5,Cc1nc(C)n(CCCn2ccnc2-c2cc3n(n2)CCCNC3)n1,0.4256%
6,O=C(CN1CCCc2cc(F)cc(F)c21)Nc1ccc(Br)cn1,-2.039%
7,CC(NCCN1CCC(N(C)C)CC1)c1ccc(Cl)s1 (centres undefined),1.149%
8,NC(=O)NCC(=O)N1CCC2(CC1)c1ccccc1CC2O (centres undefined),-7.297%
9,CNC(=O)NCC1CCC2(CCN(c3ncccn3)CC2)CO1 (centres undefined),88.92%
10,O=C(NC1CC1)[C@@H]1CCO[C@@H]2CCN(C3CCCC3)C[C@H]21,-4.337%
11,CC(C)C(=O)N1CCC2(CN(CC3CCCC3)C2)C1.O=C(O)C(F)(F)F,-3.433%
12,CC(CNC(=O)N1CCN(c2ncccn2)CC1)Cc1cccs1 (centres undefined),-35.53%
13,Cc1cnn(CC2CN(Cc3cccc(OCC(N)=O)c3)CCO2)c1 (centres undefined),-6.391%
14,CC(=O)N1CCCC1c1ccc(CN2CCOCC2)cn1 (centres undefined),123.1%
15,CN1CCN(C(C)(C)CNC(=O)C2CCCN2S(C)(=O)=O)CC1 (centres undefined),10.51%
16,COc1cc(CNC2CCCc3c2cnn3C)cc(OC)c1.Cl (centres undefined),0.06204%
17,COC[C@@]12CC[C@@H](N3CCOCC3)C[C@H]1CCN(c1nc(CO)cs1)C2,-10.66%
18,CCOc1ccccc1CC(=O)N1C[C@H](C2CC2)[C@@H](N)C1,104.9%
19,CCOC(=O)[C@H]1[C@@H](O)C(=O)N(C)C12CCN(C(=O)CC(C)(C)C)CC2,89.62%
20,Cc1nc(C)c(CC(=O)N2C[C@@H](C(=O)O)[C@H](c3ccncc3)C2)s1,-15.05%

row,SMILES,Percent Effect
1,CC(C)(C)c1n[nH]cc1CNC1CCC(OCC(F)(F)F)CC1.Cl (centres undefined),88.78%
2,COc1nccnc1N1CCN(Cc2cccc(F)c2)C(=O)C1,-1.411%
3,CCCN1CCC(CC(=O)N(C)CC(=O)c2ccc(O)cc2)CC1,-25.77%
4,Cc1nc(C)c(C(=O)N2Cc3ccccc3OCC2Cn2ccnc2)s1 (centres undefined),70.21%
5,Cn1cccc1C(=O)NCc1cn2c(n1)CN(S(=O)(=O)C1CC1)CC2,-2.289%
6,CC1=C[C@@H](CC#N)[C@H](C(C)C)C[C@H]1CC(=O)N1CCN(CCO)CC1,2.953%
7,O=C(O)C(F)(F)F.O=C([C@H]1C[C@@H]2CCN(C3CCOCC3)C[C@H]2O1)N1CCCC1,103.9%
8,CN1CC(C(=O)NCc2ccc(OCc3cccnc3)cc2)CC1=O (centres undefined),-2.56%
9,Clc1snnc1CN1CCCC(Cn2cncn2)C1 (centres undefined),3.779%
10,Cc1ccccc1C(NC(=O)Cn1cc(C2CC2)nn1)C1CC1 (centres undefined),6.908%
11,COCC(=O)Nc1ccc([C@@H](O)[C@H]2COCC(=O)N2C)cc1,-3.081%
12,COCCNC(=O)C[C@@H]1COC[C@H]2CN(C(=O)COC)C[C@@H]12,99.69%
13,CNC(=O)c1cn2cc(-c3cccc(Cl)c3)n(CC3CC3)c(=O)c2n1,-6.691%
14,Cc1nc(C)n(CC2CN(CCOCC(F)(F)F)CCO2)n1 (centres undefined),-2.106%
15,O=C(O)C(F)(F)F.O=C([C@H]1C[C@@H]2CCN(C3CCOCC3)C[C@@H]2O1)N1CCOCC1,-5.423%
16,O=C(CCN1CCN(c2ccc3nncn3n2)CC1)N1CCCCC1,90.26%
17,CN(Cc1nc(Cc2cccc(F)c2)no1)C1CCOCC1,108%
18,Cn1nccc1-c1ncc(-c2cc(C(=O)O)n(CC3CC3)c2)cn1,118.9%
19,COC(=O)NCC(=O)N1CCC(c2nc3cc(F)ccc3[nH]2)CC1,-27.28%
20,CN(C)S(=O)(=O)N1C[C@@H]2CC[C@H](C1)N(Cc1ccc3c(c1)OCCO3)C2,2.095%

row,SMILES,Percent Effect
1,O=C(CN1CCOCC1)N1CCC2(CCCN(C3CCOCC3)C2=O)C1 (centres undefined),102.1%
2,CCC1CN(C(=O)c2ccccc2C(C)=O)CCN1C(C)C (centres undefined),1.877%
3,COCCc1ncc(CN2C[C@H](C3CC3)[C@@H](N)C2)cn1,-19.64%
4,Nc1nc2c(c(NCc3cnc4c(c3)CCC4)n1)CCNC2,77.65%
5,CN(C)CCN1CCO[C@@H]2CCN(C(=O)c3cccn3C)CC[C@H]21,111.2%
6,COCc1cnc2n1CCN(S(=O)(=O)N(C)C)C2C (centres undefined),6.284%
7,Cc1cccnc1C(=O)N1CCCC(c2[nH]ncc2S(C)(=O)=O)C1 (centres undefined),-6.313%
8,CC(=O)N1CCc2[nH]cnc2C12CCN(CC1CCOC1)CC2 (centres undefined),-0.2967%
9,CCN1CC2(CC1=O)CN(C(=O)C(C)C)CCN(S(C)(=O)=O)C2 (centres undefined),4.611%
10,CN(Cc1ccccc1O)C(=O)NC1CCCN(c2ncccn2)C1 (centres undefined),-16.23%
11,COCc1ncc(CN2C[C@@H](C(=O)O)[C@H](C(C)C)C2)cn1,0.5192%
12,COc1ccc(S(=O)(=O)NCCCc2ccc(N(C)C)cc2)cc1F,8.354%
13,Cc1noc(C2CCCN(CC(=O)N3CCNC(=O)C3)C2)n1 (centres undefined),8.261%
14,COc1cccc(OCC2CCCN(C(C)=O)C2)c1 (centres undefined),-1.082%
15,CCNC(=O)N1CC[C@H]2CC(=O)N(CC(N)=O)CC[C@H]2C1,1.469%
16,Cc1[nH]c(=O)c(C#N)cc1C(=O)N1C[C@@H](CN2CCCC2)C[C@H](CO)C1,10.61%
17,N#Cc1cc(S(N)(=O)=O)ccc1NC1CCc2c(F)cccc21 (centres undefined),-10.31%
18,Cc1ccc(NC(=O)Cc2c(C)nc3c(c2C)c(=O)[nH]n3C)cc1F,-4.371%
19,COc1ccc(CN(C)C(=O)CCC(=O)c2cccs2)c(OC)c1OC,-8.068%
